The results in this text go back to PubChem BioAssay (NCI).

Each structure is given as a SMILES string. About 83,000 compounds went through this panel and 20% of them were active in at least one assay; those are over-represented in the sample as a whole.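 How to read the values: 0–100, growth inhibition (40 = 60% inhibited); 0, no net growth; -100 to 0, cell death (-40 = 40% of starting cells died; -100 = all dead).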 Values without a mark were called inactive. Calls of active or inactive are those of the source.

For the test, the system named is COLO 205 colon. The experiment in a line: NCI-60 one-dose screen, 48 h (100 = growth as untreated, 0 = no growth, -100 = all killed). As to conditions: 10 µM unless noted. Here is the method: Cells are grown in 96 well plates and exposed to the test compound for 48 hours. Compounds are tested at a single concentration, which is 10^-5 M for most compounds. The reported endpoint is percent growth (GI% or GIPRCNT), where numbers from 0 - 100% represent growth inhibition, and numbers from -100% - 0 represent cell death. For example, a value of 40 represents 60% growth inhibition. A value of 0 means no net growth occurred over the course of the experiment. A value of -40 indicates 40% of cells at the beginning of the experiment died by the end of the experiment. A value of -100 means all cells are dead at the end of the experiment.
NCI-60 Human Tumor Cell Lines Screen was performed using the standard one-dose NCI protocol, which is described in more detail at https://dtp.cancer.gov/discovery_development/nci-60/default.htm.
Compounds with GIPRCNT values below 10 were considered active. Activity score was based on GIPRCNT using the following formula: […]
Score is 0 for GIPRCNT values of 100 or above, 50 for GIPRCNT values of 0, and 100 for GIPRCNT values of -100.
Turning to `CC1(C)CC[C@]2(C(=O)O)CC[C@]3(C)C(=CCC4[C@@]5(C)C[C@@H](O)[C@@H]6OC(c7ccccc7O)OC[C@@]6(C)C5CC[C@]43C)C2C1` (stereo not given in full), the growth was 29.7%.

As to `Oc1ccc(CSc2nnc(-c3ccc(Br)cc3)n2-c2ccccc2)c2cccnc12`, the growth is 99.6%.

For the molecule `CCCCCCNC(=O)Oc1ccc(/C(=C(/C)c2ccc(Cl)cc2)c2ccc(OCCN3CCCC3)cc2)cc1`, the growth is -36.4% (active).

In the case of `COc1ccc(-c2cc(-c3ccc(Cl)cc3)nc3nc(N)nn23)cc1`, the growth was 105%.

On to `Cc1[nH]nc2ccc(-c3nc4cnc(N5CCN(C)CC5)cn4c3Nc3ccc(F)cc3Br)cc12`, for which the growth was 36.7%.

As for `NS(=O)(=O)c1ccc(Nc2nc(N/N=C/c3ccc([N+](=O)[O-])cc3)nc(Nc3ccccc3)n2)cc1`, the growth is 23.1%.

As for `C=C1C(=O)O[C@@H]2C[C@@H](C)[C@H](OC)CC(=O)[C@](C)(OC(C)=O)C[C@H](OC(=O)/C(C)=C\C)[C@@H]12`, the growth was -7.69% (active).

As to `O=C1c2cc(Br)ccc2-n2c1nc1cc(Br)ccc1c2=O`, the growth is 85.7%.

Take `O=S(=O)(Nc1ccc(-c2nc(-c3cccc(O)c3)c(-c3ccnc(Br)c3)[nH]2)cc1)c1ccccc1`: the growth is 43.3%.

For the molecule `O=S(=O)(Nc1ccc(I)c(Cl)c1)c1ccc(-c2cnc(C3CC3)o2)cc1`, the growth is 12%.

In the case of `O=c1oc2ccc(-c3ccc(F)cc3F)cc2c(=O)n1-c1cccc(C(F)(F)F)c1`, the growth is 87.3%.

`C(=C(\C1=NCCN1)n1cnc2ccccc21)/c1cccc2ccccc12`: the growth is 106%.

`CS(=O)c1nccc(-c2c(-c3ccc(F)c(OCCc4ccc(F)cc4)c3)nc3sccn23)n1` (stereo not given): the growth is 102%.

Take `COc1ccc(-c2nn(-c3ccccc3)cc2/C=C/C(=O)c2ccc(NC(=O)CCCCCCC(=O)NO)cc2)cc1`: the growth was 115%.

Take `Cn1cc(-c2nn3cc(-c4cccnc4)nc3s2)c2cc(F)ccc21`: the growth was 83.2%.

As for `O=C1NC(=O)c2c1c1c3ccccc3ccc1c1[nH]c3ccccc3c21`, the growth is 28.8%.

Consider `COc1cc(NC2=C(Cl)C(=O)c3nc(C)ccc3C2=O)cc(OC)c1`, for which the growth was -80.5% (active).

For the molecule `O=C(CN1C(=O)CSC1=O)Nc1ccc(C(=O)/C=C/c2cc3ccccc3nc2Cl)cc1`, the growth is 111%.

As for `CC(C)C(=O)Nc1ccc(-c2nc(-c3cccc(O)c3)c(-c3ccnc(Br)c3)[nH]2)cc1`, the growth is 59.3%.

Regarding `NC(=S)N/N=C(/C=C/c1cn(-c2ccccc2)nc1-c1ccc(Cl)cc1)c1cc2ccccc2oc1=O`, the growth was 38.1%.

Take `CC(C)(C)n1nnnc1C(Nc1nccs1)c1cc2cccc3ccc4cccc1c4c32` (stereo not given): the growth was 104%.

Take `COc1ccc(-c2oc3cc(O)cc(O)c3c(=O)c2OC)cc1O`: the growth was 91.4%.

Regarding `Cc1ccc(-c2nnc3sc(C4=Cc5ccccc5OC=C4)nn23)cc1`, the growth was 120%.

Take `CN(C)CCn1c2ccc(N)cc2c2nc3ccccc3nc21`: the growth was 9.4% (active).

`COCCOc1ccc(-c2csc(NC(C)=O)n2)cc1NS(=O)(=O)c1cccc2c(N(C)C)cccc12`: the growth was 94.5%.

With `COc1ccc2c(c1)c(-c1nn3c(=O)cc(-c4ccccc4)nc3s1)cn2C`, the growth is 27.2%.

As for `COc1ccc(Cn2cc3c(c2-c2cc(OC)c(OC)c(OC)c2)CCCc2cnoc2-3)cc1N`, the growth was 12.7%.

On to `CSc1nccc(-c2c(-c3ccc(F)c(OCc4ccc(F)cc4)c3)nc3sccn23)n1`, for which the growth is 83.8%.

As for `CC(=O)NC(C)(C)C(=O)N1CCC[C@H]1C(=O)NC(C)(C)C(=O)N[C@@H](C)C(=O)NC(C)(C)C(=O)N[C@@H](C)C(=O)N[C@@H](CCC(N)=O)C(=O)NC(C)(C)C(=O)N[C@H](C(=O)NC(C)(C)C(=O)NCC(=O)N[C@@H](CC(C)C)C(=O)NC(C)(C)C(=O)N1CCC[C@H]1C(=O)N[C@H](C(=O)NC(C)(C)C(=O)NC(C)(C)C(=O)N[C@@H](CCC(N)=O)C(=O)N[C@@H](CCC(N)=O)C(=O)N[C@H](CO)Cc1ccccc1)C(C)C)C(C)C`, the growth was 46.7% [4.25 µM].

Consider `C#CCOc1ccc(C(Nc2ccc(OC)cc2)c2nnnn2C2CCCCC2)cc1` (stereo not given), for which the growth is 106%.

For the molecule `CCOC(=O)c1nn(-c2ccc(C)cc2)c(=O)c2c(N)c(C#N)c(-c3ccc(OC)cc3)cc12`, the growth is 110%.

For the molecule `CC[C@@](C)(NC(=O)C(C)(C)NC(=O)[C@@H](NC(=O)[C@@H]1CCCN1C(=O)C(C)(C)NC(=O)[C@H](CC(C)C)NC(=O)CNC(=O)C(C)(C)NC(=O)[C@@H](NC(=O)C(C)(C)NC(=O)[C@H](CCC(N)=O)NC(=O)[C@H](C)NC(=O)C(C)(C)NC(=O)[C@H](C)NC(=O)C(C)(C)NC(=O)[C@@H]1CCCN1C(=O)C(C)(C)NC(C)=O)C(C)C)C(C)C)C(=O)N[C@@H](CCC(N)=O)C(=O)N[C@@H](CCC(N)=O)C(=O)N[C@H](CO)Cc1ccccc1`, the growth is -12.5% [4.25 µM] (active).

Take `CC1(C)CC[C@]2(C(=O)O)CC[C@]3(C)C(=CCC4[C@@]5(C)C[C@@H](O)[C@@H]6OC(c7cccc([N+](=O)[O-])c7)OC[C@@]6(C)C5CC[C@]43C)C2C1` (stereo not given in full): the growth was 53%.

`CCOC(=O)c1nn(-c2ccccc2)c(=O)c2c(N)c(C#N)c(-c3cccs3)cc12`: the growth was 102%.

On to `O=C(Cn1cc(CN2C(=O)c3ccc([N+](=O)[O-])cc3C2=O)nn1)Nc1ccc(F)cc1Cl`, for which the growth was 110%.

For `O=C1/C(=C/c2ccccc2[N+](=O)[O-])Oc2ccc(O)cc21`, the growth is 20.2%.

Take `C#CCOc1ccc(/C=N/Nc2nc(-c3cc4cc(Br)cc(Br)c4oc3=O)cs2)cc1`: the growth was 100%.

With `CN(c1ccc(Cl)cc1)S(=O)(=O)c1ccc(-c2cnc(C3CC3)o2)cc1`, the growth was -7.11% (active).

Consider `C/C(Cc1ccc(Cl)cc1)=C(/c1ccccc1)c1ccc(OCCN)cc1`, for which the growth was 103%.

As to `Oc1ccccc1/C=N/Nc1nc(N/N=C/c2ccccc2O)nc(N2CCOCC2)n1`, the growth is 48%.
